Source: PubChem BioAssay (National Center for Advancing Translational Sciences (NCATS))
Tau FP inhib = tau fibrillization inhibition (FP); hit rate 0.39% among 280,000; P10636; Potency, µM (top dose mostly 57.7 µM), most hits filed as inhibitors; K18 P301L tau heparin fibrillization, Alexa594 FP, 6 h; note: nearly all actives have a fitted effect of over 55% in size
Target sequence (P10636 561-689 P618L limits assumed): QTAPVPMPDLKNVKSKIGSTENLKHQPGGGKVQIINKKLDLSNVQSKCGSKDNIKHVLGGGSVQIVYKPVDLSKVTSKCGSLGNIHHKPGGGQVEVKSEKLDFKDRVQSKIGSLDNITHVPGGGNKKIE
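K18 P301L tau (15 uM unlabeled/0.24 uM Alexa 594-labeled, final) + compound + heparin 20 uM final; 100 mM NaOAc pH 7; 6 hr 37 C; ThT 30 uM final added, 1 hr RT; FP ex 555/em 632 nm.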
Tau fluor cs = counter-screen for tau fibril formation inhibitors; tau K18 P301L Alexa594 fluorescence, heparin fibrillization; Potency, µM (titrated, usually from 57.7 µM); hit rate 0.93% among 280,000; note: nearly all actives have a fitted effect of over 55% in size
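Human tau K18 P301L (15 uM unlabeled, 0.24 uM Alexa 594-labeled) in 100 mM sodium acetate pH 7 with 20 uM heparin, 6 hr at 37 C. ThT 30 uM added, 1 hr ambient; Alexa 594 FP and total fluorescence read at 555/632 nm.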
Tau ThT inhib = tau fibrillization inhibition (ThT binding); P10636; recombinant tau K18 P301L (four-repeat tau fragment), heparin-induced fibrillization, ThT fluorescence; Potency, µM (top dose mostly 57.4 µM), hits mostly inhibitors; hit rate 2.1% among 270,000; AID 1460; note: nearly all actives have a fitted effect of over 55% in size
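Tau K18 P301L fragment (15 uM unlabeled plus 0.24 uM Alexa 594-labeled) in 100 mM sodium acetate pH 7 with compound, fibrillization induced by 20 uM heparin for 6 hr at 37 C. Thioflavin T (30 uM) added, fluorescence read after 1 hr (ex 450, em 510 nm).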
TexasRed fluor = Texas Red fluorescence interference in TRb-SRC2 counter-screen; TRb/SRC2 Texas Red total fluorescence interference; Potency, µM (titrated, usually from 106 µM); hit rate 0.29% among 280,000; active = well fitted curve in either direction with a large enough effect; inconclusive = small, poorly fitted or top-dose-only effect
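Flags fluorescent or light-absorbing compounds by total fluorescence, S + 2P, at 555 nm excitation and 632 nm emission. Mixture: 20 nM Texas Red SRC2 peptide, 0.6 uM human TRb LBD, 1 uM T3, 5% DMSO; compound exposure 5 h at ambient temperature.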
TRb-SRC2 inh = inhibitors of human thyroid hormone receptor beta-SRC2 interaction; AID 1469; hit rate 0.065% among 280,000; TRbeta-SRC2 peptide binding, fluorescence polarization; receptor liganded with 1 µM T3; P10828; Potency, µM (doses to about 106 µM), usual class: inhibitors; note: nearly all actives have a fitted effect of over 50% in size
Target sequence (P10828 whole entry, looked up): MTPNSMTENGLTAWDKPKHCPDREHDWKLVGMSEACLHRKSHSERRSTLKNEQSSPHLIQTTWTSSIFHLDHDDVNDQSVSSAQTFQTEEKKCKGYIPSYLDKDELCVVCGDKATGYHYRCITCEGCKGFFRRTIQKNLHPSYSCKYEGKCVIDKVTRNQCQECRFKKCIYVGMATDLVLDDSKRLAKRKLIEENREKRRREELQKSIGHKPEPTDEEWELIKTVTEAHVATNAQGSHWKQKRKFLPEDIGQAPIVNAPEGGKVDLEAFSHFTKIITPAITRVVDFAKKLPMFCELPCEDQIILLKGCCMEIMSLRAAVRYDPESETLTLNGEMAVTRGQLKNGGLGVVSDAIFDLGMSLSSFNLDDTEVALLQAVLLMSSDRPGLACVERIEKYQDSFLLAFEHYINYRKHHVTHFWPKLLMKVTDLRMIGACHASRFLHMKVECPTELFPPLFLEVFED
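Quantitative HTS by FP: 0.6 uM TRb LBD, 20 nM labeled SRC2 20-mer, 1 uM T3, 5% DMSO; 5 hr ambient incubation; % activity per concentration and potencies from concentration series.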
Of the large screens only hits and unclear results are named; the others gave an inactive call; ! = a repeat was not active; [ ] = dose if it differs, or a comment. An excerpt weighted towards active compounds, which were near 3.1% of everything screened. Unless noted, calls come from the whole dose curve; as a rule, active = well fitted curve in the direction sought with a large enough effect; inconclusive = small, poorly fitted or top-dose-only effect, or another doubt; inactive = no such curve, though single readings can be large; an effect the other way counts as inactive or inconclusive.

COc1ccc(/C=C2\CCC/C(=C\C=N\N(C)C)C2=O)cc1	Tau ThT inhib 2.5µM
CCOC(=O)C(C)NC(=O)c1c(C)oc2ncn(CC(C)C)c(=O)c12 (configuration not stated)	none
O=C(CC(NCc1cccnc1)C(=O)O)Nc1ccc(F)cc1 (configuration not stated)	none
COc1ccc2c(n1)Sc1nc3ccccc3nc1N2	Tau fluor cs 3.98µM[quencher], Tau ThT inhib 1µM
CCCc1cc(C(=O)Cc2nc3ccccc3s2)c(O)cc1O	Tau fluor cs 20µM[quencher], Tau ThT inhib 25µM
O=C1CC(c2nnc(Cc3ccccc3Cl)o2)CN1c1ccccc1 (configuration not stated)	none
CC(=O)NC1=NC(=O)/C(=C/c2cn(C(C)=O)nc2-c2ccccc2)S1	Tau FP inhib inconclusive, Tau ThT inhib 28.2µM
C=C[C@@H](C1=CC(=O)C(OC)=C(OC)C1=O)c1ccccc1	Tau FP inhib inconclusive, Tau fluor cs inconclusive, Tau ThT inhib 28.2µM
FC(F)(F)c1ccc(Cl)c(Cl)c1	none (no result: Tau FP inhib, Tau fluor cs, Tau ThT inhib)
C=CCOc1nc(OCC=C)nc(OCC=C)n1	none (no result: Tau FP inhib, Tau fluor cs, Tau ThT inhib)
O=C(CN1CCCCCC1)NN(Cc1ccccc1)c1ccccc1	none
Cc1cccc(N=C2NN=C(c3ccccc3F)CS2)c1C	Tau fluor cs inconclusive, Tau ThT inhib inconclusive
CO/N=C\[C@@H](NS(=O)(=O)c1ccc(C)cc1)[C@H](C)/C=C\CC(=O)OC	Tau FP inhib inconclusive, TexasRed fluor inconclusive
COc1ccc(/C=C/C(=O)c2ccc(O)cc2O)cc1OC	Tau ThT inhib 7.1µM
CC(=O)OC[C@@H]1O[C@H](C/C=N\OCC[C@H]2C=C[C@H](OC(C)=O)[C@@H](COC(C)=O)O2)C=C[C@@H]1OC(C)=O	none
O=Cc1c[nH]c2ccc(S(=O)(=O)N3CCOCC3)cc12	none
Cc1[nH]c2c(C)cccc2c1CCNC(=O)c1ccc2c(c1[N+](=O)[O-])C(=O)c1ccccc1C2=O	Tau fluor cs 7.94µM[quencher], Tau ThT inhib inconclusive
Cc1ccc(C(=O)CSC2=NC(N)=C(C#N)C3(CCCCC3)C2C(N)=O)cc1 (configuration not stated)	Tau FP inhib inconclusive, Tau ThT inhib 25µM
Cc1cc(C)c([N+](=O)[O-])cc1-c1ccc(/C=N/c2c(-c3ccco3)nc3ccccn23)o1	Tau FP inhib inconclusive, Tau fluor cs 25.1µM[quencher], Tau ThT inhib 5.01µM
COc1cc(OC)c(NC(=O)C2CCCN(c3ncnc4c3nc3n4CCCCC3)C2)cc1Cl (configuration not stated)	Tau ThT inhib inconclusive, TexasRed fluor 18µM[quencher]
Cc1cc(N=Cc2c(O)ccc3ccccc23)no1	Tau FP inhib inconclusive, Tau fluor cs inconclusive, Tau ThT inhib 22.4µM, TexasRed fluor inconclusive, TRb-SRC2 inh 50.1µM
N#CC1=C(N)N=C(SCc2ccccc2)C(C(N)=O)C12CCCCC2 (configuration not stated)	none
O=C(NC1CCCCCC1)c1ccc(=O)n(Cc2ccccc2)n1	none
COc1ccccc1N1CCN(C(=O)c2ccc3c(c2)N(Cc2cc(C)ccc2C)C(=O)c2ccccc2S3(=O)=O)CC1	none
COC(=O)c1cccc(C23CC4(C2)[C@H](CN(Cc2cccnc2)[C@@H]4c2ccccc2)C3c2ccccc2)c1 (some centres not stated)	none
Cc1ccc(C(=O)c2ccccc2C(=O)OCC(=O)Nc2cccc([N+](=O)[O-])c2)cc1	Tau FP inhib inconclusive, Tau fluor cs 15.8µM[quencher]
Cc1ccc(-c2ccc(C3C(C#N)=C(N)Oc4n[nH]c(C)c43)o2)cc1 (configuration not stated)	Tau fluor cs 13µM[quencher], Tau ThT inhib 6.3µM
COc1ccc(Cl)cc1NC(=O)C1CCN(c2ncnc3c2nc2n3CCCCC2)CC1	none
S=c1[nH]c(-c2ccccc2)cn1/N=C/c1cccc2ccccc12	Tau fluor cs inconclusive, Tau ThT inhib 3.5µM
CCN(CC)c1ccc(/C=c2\sc3nnc(-c4ccccc4Cl)n3c2=O)cc1	Tau ThT inhib 7.1µM
Cc1nnc(C)n1N1C(=O)c2cccc3cccc(c23)C1=O	none
CCCSCCCNC(=O)c1cc2n(n1)CCCN(Cc1ccc(C)cc1)C2=O	none
O=C(O)c1ccccc1Nc1ccc([N+](=O)[O-])cc1	Tau ThT inhib 10µM
NNc1nc2c(Cl)ccc(Cl)c2s1	Tau FP inhib inconclusive, Tau fluor cs 10µM[quencher], Tau ThT inhib 11.2µM
Oc1c(C=Nc2ccccc2Cl)[nH]c2ccccc12	Tau FP inhib inconclusive, Tau fluor cs inconclusive, Tau ThT inhib 40µM
Cc1nccc(-c2cccc(N/N=C(\C#N)C(=O)c3ccccc3)c2)n1	Tau fluor cs inconclusive, Tau ThT inhib 8.9µM
CCOC(=O)c1cccc(NC(=O)c2cc(S(=O)(=O)N3CCCCCC3)cn2C)c1	none
CSc1ccc(-c2nc3cnccn3c2Nc2ccc3c(c2)OCO3)cc1	Tau FP inhib inconclusive, Tau fluor cs inconclusive, Tau ThT inhib inconclusive
CCc1nnc(NS(=O)(=O)c2ccc(NC(=O)OC)cc2)s1	none
O=[N+]([O-])c1ccc(N=Cc2sc3ccccc3c2O)cc1	Tau ThT inhib 0.708µM
CCN(C(=O)Cn1nc(Cc2ccncc2)c2ccccc2c1=O)c1ccc(OC)cc1	none
Cc1ccc(C)c(/C=C/C(=O)c2ccccc(=O)c2O)c1	Tau FP inhib inconclusive, Tau fluor cs inconclusive, Tau ThT inhib 22µM
CCOc1cc(C2C(C(=O)OC)=C(C)NC3=C2C(=O)c2ccccc23)cc(Cl)c1O (configuration not stated)	Tau FP inhib inconclusive, Tau fluor cs 7.9µM[quencher], Tau ThT inhib inconclusive
CCN1CCc2c(sc(-n3cccc3)c2C(C)NC(=O)Nc2ccc(C(=O)OC)cc2)C1 (configuration not stated)	Tau FP inhib inconclusive, Tau fluor cs inconclusive
CC(=O)Nc1ccc(N=Nc2c(C)[nH]n(C(N)=S)c2=O)cc1	Tau ThT inhib 8.91µM
Cc1ccc(-c2cn(-c3cccc(Cl)c3)c(S(=O)(=O)CC(=O)Nc3cccc(C)c3)n2)cc1	Tau FP inhib inconclusive
CCCOc1ccc(NC(=O)CC2C(=O)N(CC)C(=S)N2CCCN2CCN(Cc3ccccc3)CC2)cc1 (configuration not stated)	Tau fluor cs inconclusive, Tau ThT inhib inconclusive
CCCc1cc(=O)n2[nH]c(C)c(-c3ccccc3)c2n1	none
Cc1[nH]n2c(=O)cc(-c3ccc(Cl)cc3)nc2c1-c1ccccc1	Tau fluor cs inconclusive, Tau ThT inhib 14µM
CCc1cc(/C(Cc2ccc3ccccc3n2)=N\O)c(O)cc1O	Tau fluor cs 22.4µM[quencher]
COc1cc(/C=N/n2cc(-c3ccccc3)[nH]c2=S)cc(OC)c1O	Tau fluor cs inconclusive, Tau ThT inhib 20µM
O=C(CSc1ncc(S(=O)(=O)c2ccc(Br)cc2)c(=O)[nH]1)NCc1ccc(Cl)cc1	Tau ThT inhib inconclusive
CN1CCc2c(sc3c2C(=O)NC(c2ccc4c(c2)OCO4)N3)C1 (configuration not stated)	Tau ThT inhib inconclusive
CC1(C(=O)OCC(=O)c2c[nH]c3ccccc23)CC1(Cl)Cl (configuration not stated)	Tau FP inhib inconclusive, Tau fluor cs inconclusive
CCc1cc(-c2oncc2-c2ccc(OC)cc2)c(O)cc1OC	none (no result: Tau FP inhib, Tau fluor cs, Tau ThT inhib)
COc1ccc(/C=C/C(=O)O)cc1	TexasRed fluor 45µM![fluorescent], TRb-SRC2 inh 25µM!
